Screening data deposited in PubChem by several laboratories.
This is a sample that favours compounds with a hit; in the whole collection about 3% have one here.
NLRP3 yeast inh – NALP3 inflammasome inhibitors in reconstituted yeast, primary screen, luminescence, uHTS | 330,000 compounds, 0.39% hits | Yeast reconstituted NLRP3/ASC/caspase-1, beta-gal luminescence, 24 h | inhibition, % at 10 µM;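 active means inhibition of 50% or more; inactive means inhibition below 50%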
NALP1 inh – NALP1 inflammasome inhibitors in reconstituted yeast, colorimetric, S. cerevisiae, triplicate retest | S. cerevisiae NALP1/ASC/caspase-1 growth, X-gal OD620, 72 h | inhibition, % at 10 µM | 280,000 compounds, 0.61% hits; in the data active means inhibition mostly above about 24%, no sharp cut-off; inactive means mostly below about 32%
CHT PAM – CHT positive allosteric modulators, primary screen, cell-based, membrane potential dye, choline EC20; 310,000 compounds, 0.49% hits; CHT-expressing cells; stronger effect = higher value; LV-AA mutant CHT in HEK293 cells; High affinity choline transporter 1 (Homo sapiens), Q9GZV3; AID 488977, 2010; B-score at 10 µM;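 active means initial fluorescence not abnormally high and integrated response B-score, plate-corrected, over 3 SD above library mean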
Target sequence (Q9GZV3 whole entry, looked up): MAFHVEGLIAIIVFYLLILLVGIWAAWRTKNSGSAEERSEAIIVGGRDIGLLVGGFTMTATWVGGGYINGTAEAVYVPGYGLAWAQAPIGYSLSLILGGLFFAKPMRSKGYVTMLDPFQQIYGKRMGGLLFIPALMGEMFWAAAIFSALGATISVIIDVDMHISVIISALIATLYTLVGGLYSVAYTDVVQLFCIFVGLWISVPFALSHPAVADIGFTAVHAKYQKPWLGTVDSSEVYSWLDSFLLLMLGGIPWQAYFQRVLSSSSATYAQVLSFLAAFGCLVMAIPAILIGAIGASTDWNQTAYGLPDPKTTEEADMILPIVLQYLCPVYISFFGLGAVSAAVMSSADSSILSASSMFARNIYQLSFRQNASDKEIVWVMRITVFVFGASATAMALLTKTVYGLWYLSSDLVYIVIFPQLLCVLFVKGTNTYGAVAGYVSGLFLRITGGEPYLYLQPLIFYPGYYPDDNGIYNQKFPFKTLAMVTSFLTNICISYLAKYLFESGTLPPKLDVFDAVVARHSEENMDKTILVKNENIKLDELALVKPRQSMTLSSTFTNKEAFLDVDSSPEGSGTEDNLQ
A1 inh – caspase 3/7 activation in MEF A1-2A-BIM cells, primary screen, A1 inhibitor project, cell-based, luminescence, HTS. Caspase-Glo 3/7 luminescence, 3 h; percent of clofoctol response, vehicle zero. caspase activation, % (concentration not given with the values). 330,000 compounds, 0.066% hits;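 active means over half of replicate activation scores above 10%, or exactly half above 10 with the replicate mean above 10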
CHT inh – inhibitors of human choline transporter CHT | AID 488975, 2010 | CHT-expressing cells, membrane potential dye, choline response; stronger effect = lower value | 310,000 compounds, 0.86% hits | B-score at 10 µM;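 active means B-score over 3 SD under the library average, and starting fluorescence ratio not unusually high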;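 further: choline stimulus applied at its EC90 after an EC20 pre-addition; B-score computed on integrated fluorescence ratio after choline addition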
SUMO Mot1 rescue – yeast Mot1-301 growth rescue at high temperature, primary screen, SUMOylation pathway inhibitor project, S. cerevisiae, ATP luminescence, 38.5C; S. cerevisiae Mot1-301 growth rescue; percent above DMSO median, 100 means doubled; growth rescue, % at 18.8 µM; AID 2716, 2010; 320,000 compounds, 1% hits;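 active means every valid replicate shows activation above 250% relative to neutral control wells; inactive means the rest, any valid replicate at or below 250%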
Mot1 SUMO dose – growth restoration of Mot1-301 yeast on galactose, dose response, SUMO pathway inhibitor project, whole organism, S. cerevisiae, ATP luminescence, cherry-picked samples; S. cerevisiae Mot1-301 galactose growth, 24 h; -100 = growth of slx-deleted rescue strain; shares compounds with SUMO Mot1 rescue; 2,300 tested, under 10 active; AID 493004, 2010; growth activity, percent, % at 42 µM;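 active means Signal drops as the depositor expects, and the fitted half-maximal dose is no more than ten times the top valid tested dose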;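 further: more negative values mean stronger growth rescue toward the control strain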
Hits are given with their value; n = inactive; x = no result given; + = active, no number.

SMILES	NLRP3 yeast inh	NALP1 inh	CHT PAM	A1 inh	CHT inh	SUMO Mot1 rescue	Mot1 SUMO dose
O=C(CCNC(=O)c1ccc(Cl)cc1)NCc1ccco1	n	x	x	n	x	n	x
Cc1cc(C)n(CCCNC(=O)CN(C)S(=O)(=O)c2ccc(Cl)cc2)n1	n	x	n	n	n	817	n
CCCCn1c(N)c(N(CC(C)C)C(=O)c2ccc(N3C(=O)c4ccccc4C3=O)cc2)c(=O)[nH]c1=O	n	x	n	n	n	n	x
S=c1nc(-c2cccc(Cl)c2)[nH][nH]1	x	n	n	n	n	n	x
COc1cccc(Cn2cnc3c(NS(=O)(=O)c4cccc(Cl)c4Cl)c(C)c(C)cc32)c1	n	n	n	n	n	410.7	n
CCN(CC(=O)NCc1ccc(Cl)cc1)C(=O)/C=C/c1ccc(C#N)cc1	n	n	n	n	n	821.2	n
O=C(NCc1nc(-c2ccccc2)no1)c1cccs1	n	n	n	n	n	499	n
O=S(=O)(c1ccc(Cl)cc1)N1CCN(c2ccccn2)CC1	n	n	n	n	n	n	x
COc1ccc(NC(=S)Nc2ccc(F)cc2)c(OC)c1	n	x	n	n	n	n	x
O=C(NCC(c1ccco1)N1CCc2ccccc21)c1c(F)cccc1F (centres undefined)	n	x	n	n	n	n	x
CC(C)c1ccc(C2C(C(=O)c3ccco3)=C(O)C(=O)N2CCN2CCOCC2)cc1 (centres undefined)	n	n	n	n	n	+	n
O=C(Cc1ccc(Cl)cc1Cl)OCC(=O)c1ccc[nH]1	n	n	n	n	n	581	n
N#Cc1ccc2[nH]c(CO)c(-c3ccccc3)c2c1	n	n	n	n	n	+	n
Cc1[nH]oc(=O)c1N=Nc1c(Cl)cccc1Cl	n	n	n	n	n	358	n
COC(=O)c1cc(N=Nc2c(C)[nH]c3ccccc23)cc(C(=O)OC)c1	n	x	n	n	n	945	n
CCOc1ccccc1NC(=O)CSc1nc(N)c(C#N)cc1C#N	n	n	n	n	n	+	n
CCOC(=O)c1c(N)sc2c(OCC)c(Br)ccc12	n	n	n	n	n	n	x
CCC(=O)Nc1ccc(Br)c(Cl)c1	n	n	n	n	n	703	n
Cc1[nH]oc(=O)c1N=Nc1ccccc1	n	n	n	n	n	465	n
COC(=O)c1sccc1NC(=O)c1ccc(OC)cc1OC	n	n	n	n	n	420	x
C=CCNc1ncnc2c1cnn2-c1ccc(C)cc1C	n	x	n	n	n	n	x
COc1cccc(NS(=O)(=O)c2ccc(C)c(C(=O)N3CCCCC3)c2)c1	n	n	n	n	n	n	x
CC[n+]1c(/C=C/N(C)c2ccccc2)n(-c2ccccc2)c2ccc(-c3nc4ccccc4s3)cc21	n	46	n	n	n	501	n
COc1ccc(-c2nnc(SCC(=O)O)n2Cc2ccccc2)cc1	n	n	n	n	n	n	x
COc1ccc(-c2cn(CCO)c(-c3ccc(Cl)nc3)n2)cc1	n	x	n	n	n	n	x
SMILES	NLRP3 yeast inh	NALP1 inh	CHT PAM	A1 inh	CHT inh	SUMO Mot1 rescue	Mot1 SUMO dose
Cc1cc(C(=O)N/N=C/c2ccc3c(c2)OCO3)c2ccccc2n1	n	n	n	n	n	856	n
COc1ccc(C(C)NS(=O)(=O)Cc2ccccc2)cc1 (centres undefined)	n	n	n	n	n	n	x
CCC(c1nnnn1C1CCCC1)N1CCN(c2cccc(OC)c2)CC1 (centres undefined)	n	n	n	n	n	747	n
O=C1c2ccccc2C(=O)N1CCSc1ccccc1	n	n	n	x	n	+	n
CCN(C(=O)N(CC)c1ccccc1)c1ccccc1	n	x	x	n	x	n	x
O=c1c2ccccc2[nH]c(=S)n1CCCN1CCN(c2ccccc2)CC1	n	n	n	n	n	n	x
Cc1ccsc1/C=N/NC(=O)c1c[nH]c2ccccc12	n	n	n	n	n	x	x
O=C(O)COc1ccc(Br)cc1/C=N\Nc1ccccn1	n	n	n	n	n	425	n
COc1ccc(S(=O)(=O)N2CCCCC2)cc1NC(=O)[C@@H]1CCCN1C(=O)c1cccs1	n	x	x	n	x	n	x
C#CCNC(=O)C1=C[C@@H](c2ccc3c(c2)OCO3)C[C@@H](OCc2ccc(CO)cc2)O1	n	x	n	n	n	n	x
CCC(=O)Nc1ccc(C(=O)Cn2ncc(Cl)c(Cl)c2=O)cc1	n	n	n	n	n	n	x
COC(=O)c1ccc(Cl)c(NC(=O)CN(c2ccc(OC)c(OC)c2)S(C)(=O)=O)c1	n	n	n	n	n	563	n
C/C(=N\N=C(/N)SC1CC(=O)N(c2cccc(Cl)c2)C1=O)c1cccs1 (centres undefined)	n	n	n	n	n	374	n
Cc1ccc(S(=O)(=O)N2CCN(C(=O)Cn3nc(C)c([N+](=O)[O-])c3C)CC2)cc1	n	x	x	n	x	n	x
COc1ccc2cc3c(N)nn(C(=O)c4ccccc4Cl)c3nc2c1	n	x	n	n	n	501	n
CN(C)C(=O)CNC(=O)C1CCCCC1	n	n	n	n	n	+	n
CC(OC(=O)c1ccc(F)c(S(=O)(=O)N2CCOCC2)c1)C(=O)NC1CCCC1 (centres undefined)	n	x	x	x	x	x	x
CN(c1ccccc1)c1ccc(/C=C/[N+](=O)[O-])cc1	x	n	n	n	n	804	n
NS(=O)(=O)c1ccc(CNC(=O)c2sccc2-c2ccccc2)cc1	n	n	n	n	n	n	x
O=S(=O)(O)c1ccc(N=NNc2ccc(Br)cc2)cc1	n	n	n	n	n	539	n
Cc1ccc(-n2c(SCC(=O)N(C)C3CCS(=O)(=O)C3)nc3ccccc3c2=O)cc1 (centres undefined)	n	n	n	n	n	499	n
CCN(CC)S(=O)(=O)c1ccc(S(=O)(=O)N2CCC(C(=O)NC3CCN(Cc4ccccc4)CC3)CC2)cc1	n	n	n	n	n	634	n
